Experimental findings from PubChem BioAssay are described below.

Active and inactive are the calls of the source.

For test [1], the system named is XIP peptide (Xip251-270) binding. In words: small-molecule binders of XIP peptide, primary screen, biochemical, small-molecule microarray, fluorescence 635/667 nm, 0.1 µg/mL protein (AID 1182). The note with it: fluorescent protein binding, 635 nm, higher = more signal, called active from +8 up or from −8 down.
The subject of another test is XIP peptide (Xip251-270). In words: small-molecule binders of XIP peptide, primary screen, biochemical, small-molecule microarray, fluorescence 635/667 nm, 0.5 µg/mL protein (AID 1183). The following applies: small-molecule microarray binding, fluorescence 635 nm; higher = more signal.
The nature of test [2]: Plasmodium falciparum growth inhibition, primary screen, strain 3D7, DAPI fluorescence, 100 nL (AID 1184).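 Further: parasites grown inside human red blood cells in medium with human serum.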 The note with it: P. falciparum 3D7 growth, 3 d, higher = more signal.
Test [3] concerns the target Homeobox protein Hox-A13 (Mus musculus) (UniProt Q62424). The test is described as follows: inhibitors of HoxA13-DNA binding, primary screen, biochemical, fluorescence polarization, labeled oligonucleotide (AID 1185). The note with it: 15 min, higher = more signal, called active from +8 up or from −8 down. (Polarisation of emitted light reports the rotation of a fluorescent probe.)

Chain of Homeobox protein Hox-A13 (Mus musculus) (Q62424 whole entry, looked up): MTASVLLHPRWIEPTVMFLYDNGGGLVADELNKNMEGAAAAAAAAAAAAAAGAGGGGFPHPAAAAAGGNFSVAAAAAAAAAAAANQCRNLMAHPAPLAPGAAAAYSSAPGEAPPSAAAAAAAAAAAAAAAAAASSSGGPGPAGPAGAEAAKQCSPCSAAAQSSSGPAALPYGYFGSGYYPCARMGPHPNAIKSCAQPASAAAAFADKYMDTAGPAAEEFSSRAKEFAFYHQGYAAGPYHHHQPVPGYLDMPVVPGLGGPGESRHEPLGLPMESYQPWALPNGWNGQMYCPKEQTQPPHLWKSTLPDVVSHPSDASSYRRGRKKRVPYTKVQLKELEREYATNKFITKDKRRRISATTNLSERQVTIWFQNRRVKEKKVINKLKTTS

As for `CCO[C@H](c1cc(OC)cc([N+](=O)[O-])c1OC)[C@H](C)C=CCC(=O)OC`, the composite z-score in test [1] was -0.128 (inactive); in the test on XIP peptide (Xip251-270), 0.325. The values for the z-score in test [2] and in test [3] were -0.0866 and -0.64 (inactive), respectively.

As for `CO[C@H]1COC(=O)[C@H](C)NC(=O)[C@@H](C)COC(=O)[C@H]2CCCN2C(=O)CC=C[C@H]1C`, the composite z-score is -0.077 (inactive) in test [1] and -0.143 in the test with XIP peptide (Xip251-270). For the same compound, the z-score in test [2] is 0.43; in test [3], 0.24 (inactive).

As to `COC(=O)[C@@H]1CC[C@H](C)[C@@H](c2ccc(C)cc2)N1C(=O)c1ccc(C=NO[C@@H]2O[C@H](COC(C)=O)[C@@H](OC(C)=O)[C@H](OC(C)=O)[C@H]2OC(C)=O)cc1`, the composite z-score in test [1] was -0.279 (inactive); with XIP peptide (Xip251-270) it was 0.649. Moreover, the values for the z-score in test [2] and in test [3] were -1.4 and 0.102 (inactive), respectively.

With `CCCNC(=O)OC[C@H]1O[C@H](CCON=C(C)C)C=C[C@@H]1Oc1ccc(OC)cc1`, the composite z-score in test [1] is 0.771 (inactive); in the test with XIP peptide (Xip251-270), 0.219. For the same compound, the results for the z-score in test [2] and in test [3] were 1.07 and 0.928 (inactive), respectively.

In the case of `CCC=CCCC(OC(=O)c1ccc(Br)cc1)C1=CCCCC1=O` (stereo not drawn), the values for the composite z-score (in test [1]; with XIP peptide (Xip251-270)) were 0.84 (inactive) and 0.49, respectively. Also, the z-score in test [2] is -0.713; in test [3], -3.22 (inactive).

Turning to `CCCCC#C[C@@H]1C=C[C@H](Oc2ccc(C(=O)OC)cc2)[C@@H](COC(=O)OCC)O1`, the composite z-score in test [1] is -0.464 (inactive); in the test with XIP peptide (Xip251-270), 0.522. Further, the z-score in test [2] is -0.332; in test [3] it was -5.73 (inactive).

Turning to `CCOC(=O)[C@H](CC(C)C)NC(=O)CCC1CC(OC(=O)NCc2cccc3ccccc23)CC2(CCCC(COC(=O)NCCc3ccc(Cl)cc3)O2)O1` (stereo partly drawn), the composite z-score is -0.0551 (inactive) in test [1] and 0.111 in the test with XIP peptide (Xip251-270). The z-score in test [2] is -1.61; in test [3], -4.02 (inactive).

For the compound `C#CCCCON=C1[C@H]2CCn3c(=O)n(C)c(=O)n3[C@H]2[C@H](O)[C@@H]2O[C@H]12`, the composite z-score is -0.158 (inactive) in test [1] and 0.442 in the test on XIP peptide (Xip251-270). The values for the z-score in test [2] and in test [3] were 0.275 and 0.292 (inactive), respectively.

Regarding `C#CCCCON=C1[C@H]2CCn3c(=O)n(-c4ccccc4)c(=O)n3[C@H]2[C@H](O)[C@@H]2O[C@H]12`, the figures for the composite z-score (in test [1]; in the test on XIP peptide (Xip251-270)) were 0.245 (inactive) and 0.193, respectively. The z-score in test [2] was -1.19; in test [3], 0.241 (inactive).

On to `O=C1[C@H]2[C@H]3[C@H](O)[C@H](O)CC(=NOC[C@@H](O)COCc4ccco4)[C@H]3CC[C@H]2C(=O)N1C[C@@H]1CCCO1`, for which the values for the composite z-score (in test [1]; in the test on XIP peptide (Xip251-270)) were -0.149 (inactive) and 0.605, respectively. Further, the z-score was 0.523 in test [2] and -0.514 (inactive) in test [3].

Regarding `CCOC(=O)[C@H](Cc1ccccc1)NC(=O)CCC1CC(OC(=O)NCCc2ccc(F)cc2)CC2(CCCC(COC(=O)NCCc3ccc(Cl)cc3)O2)O1` (stereo partly drawn), the composite z-score in test [1] was -0.345 (inactive); in the test on XIP peptide (Xip251-270), 0.348. Further, the z-score in test [2] was -1.84; in test [3] it was -3.08 (inactive).

For `C[C@@H](c1ccccc1)N1C(=O)[C@H]2[C@H]3[C@H](O)[C@H](O)CC(=NO[C@@H]4O[C@H](CO)[C@@H](O)[C@H](O)[C@H]4O)[C@H]3CC[C@H]2C1=O`, the composite z-score in test [1] was -0.0033 (inactive); with XIP peptide (Xip251-270) it was 0.216. Further, the z-score in test [2] was -0.648; in test [3], -0.285 (inactive).

Consider `CCN1C(=O)[C@H]2[C@H]3[C@H](O)[C@H](O)CC(=O)[C@@H]3CC[C@H]2C1=O`, for which the composite z-score in test [1] is 0.221 (inactive); with XIP peptide (Xip251-270) it was 0.488. The z-score in test [2] was 1.51; in test [3] it was 0.202 (inactive).

Consider `CC(C)=CCCC(C)=CCON=C1C[C@@H](O)[C@@H](O)[C@@H]2[C@@H]3C(=O)N(C(C)(C)C)C(=O)[C@@H]3CC[C@@H]12`, for which the composite z-score in test [1] is -0.119 (inactive); in the test on XIP peptide (Xip251-270), 0.233. In addition, the z-score in test [2] was -1.34; in test [3] it was -1.09 (inactive).

For the compound `COc1ccc(COC(=O)NN=C2C[C@@H](O)[C@@H](O)[C@@H]3[C@@H]4C(=O)N(c5cccc(Oc6ccccc6)c5)C(=O)[C@@H]4CC[C@@H]23)cc1`, the composite z-score in test [1] was -0.378 (inactive); in the test on XIP peptide (Xip251-270) it was -0.206. The z-score in test [2] was -0.374; in test [3], -4.69 (inactive).

For `COC(=O)C=CCCc1coc(C=CCNC(=O)OC)n1`, the composite z-score is 0.56 (inactive) in test [1] and 0.868 in the test on XIP peptide (Xip251-270). For the same compound, the z-score in test [2] is -0.92; in test [3], -2.9 (inactive).

For the compound `O=c1n(-c2ccccc2)c(=O)n2n1CC[C@@H]1C(=NOCc3ccccc3)[C@H]3O[C@H]3[C@@H](O)[C@@H]12`, the composite z-score in test [1] is -0.368 (inactive); in the test with XIP peptide (Xip251-270) it was -0.0725. The figures for the z-score in test [2] and in test [3] were -0.557 and -4.06 (inactive), respectively.

Consider `C[n+]1ccc(-c2ccc(CO)cc2)cc1`, for which the results for the composite z-score (in test [1]; in the test with XIP peptide (Xip251-270)) were 0.725 (inactive) and -0.227, respectively. Further, the z-score in test [2] was 1.09; in test [3] it was -2.76 (inactive).

For the compound `CC(=O)O[C@H]1C2=CO[C@H](C)[C@H]3[C@H]4C5=C([C@H](O)[C@H]6O[C@H]6C5=O)[C@H](OC4C)[C@@]23C(=O)[C@@H]2O[C@@H]21` (stereo partly drawn), the composite z-score was 0.533 (inactive) in test [1] and -0.406 in the test on XIP peptide (Xip251-270). For the same compound, the z-score is -1.24 in test [2] and -1.02 (inactive) in test [3].

Consider `CCOC(=O)NN=C1C[C@@H](O)[C@@H](O)[C@@H]2[C@@H]3C(=O)N(Cc4ccc5c(c4)OCO5)C(=O)[C@@H]3CC[C@H]12`, for which the figures for the composite z-score (in test [1]; in the test with XIP peptide (Xip251-270)) were 2.21 (inactive) and -0.437, respectively. Besides, the z-score in test [2] was -0.948; in test [3], -0.227 (inactive).

Regarding `COc1ccc(O[C@H]2C=C[C@@H](c3ccccc3)O[C@@H]2CON=CC[C@@H]2C=C[C@H](OC(C)=O)[C@@H](COC(C)=O)O2)cc1`, the composite z-score is 0.21 (inactive) in test [1] and -0.104 in the test with XIP peptide (Xip251-270). Besides, the figures for the z-score in test [2] and in test [3] were -0.483 and -4.06 (inactive), respectively.

With `COc1ccc(O[C@H]2C=C[C@@H](c3ccccc3)O[C@@H]2COC(=O)CCC(C)=NOC(C)CN2CCCc3nc(C)c(C)cc32)cc1` (stereo partly drawn), the figures for the composite z-score (in test [1]; with XIP peptide (Xip251-270)) were 0.53 (inactive) and 0.552, respectively. For the same compound, the values for the z-score in test [2] and in test [3] were -1.95 and -5.13 (inactive), respectively.
